# A number with no mark means an inactive call.
# How the values were obtained:
# Assay in all cases: log2 ratio of Biotin-Ahx-Ub-VS probe labelling (fragment/DMSO); higher = less target engagement (more negative = stronger competition), active = hit call of the paper (q ≤ 0.05, log2 ratio ≤ -1)
# Conditions in all cases: compound concentration: 200 uM; treatment time: 3 h
# USP16 = USP16 (UniProt Q9Y5T5)
# Method in brief: (§1)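 Using Biotin-Ahx-Ub-VS at 0.5 µM final for 1 h, DUBs were labelled in HEK293T lysate (495 µg per sample) that had first been treated in triplicate with fragment at 200 µM or vehicle for 3 h. NeutrAvidin enrichment, LysC and trypsin digestion and diaPASEF LC-MS/MS followed. Spectronaut label-free quantities were global-median-normalised. Values are average log2 fragment/vehicle ratios by unpaired t-test, using proteins with ≥2 unique peptides.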
# USP19 = biological target: T1, USP19 (UniProt O94966)
# T1 sequence (whole entry): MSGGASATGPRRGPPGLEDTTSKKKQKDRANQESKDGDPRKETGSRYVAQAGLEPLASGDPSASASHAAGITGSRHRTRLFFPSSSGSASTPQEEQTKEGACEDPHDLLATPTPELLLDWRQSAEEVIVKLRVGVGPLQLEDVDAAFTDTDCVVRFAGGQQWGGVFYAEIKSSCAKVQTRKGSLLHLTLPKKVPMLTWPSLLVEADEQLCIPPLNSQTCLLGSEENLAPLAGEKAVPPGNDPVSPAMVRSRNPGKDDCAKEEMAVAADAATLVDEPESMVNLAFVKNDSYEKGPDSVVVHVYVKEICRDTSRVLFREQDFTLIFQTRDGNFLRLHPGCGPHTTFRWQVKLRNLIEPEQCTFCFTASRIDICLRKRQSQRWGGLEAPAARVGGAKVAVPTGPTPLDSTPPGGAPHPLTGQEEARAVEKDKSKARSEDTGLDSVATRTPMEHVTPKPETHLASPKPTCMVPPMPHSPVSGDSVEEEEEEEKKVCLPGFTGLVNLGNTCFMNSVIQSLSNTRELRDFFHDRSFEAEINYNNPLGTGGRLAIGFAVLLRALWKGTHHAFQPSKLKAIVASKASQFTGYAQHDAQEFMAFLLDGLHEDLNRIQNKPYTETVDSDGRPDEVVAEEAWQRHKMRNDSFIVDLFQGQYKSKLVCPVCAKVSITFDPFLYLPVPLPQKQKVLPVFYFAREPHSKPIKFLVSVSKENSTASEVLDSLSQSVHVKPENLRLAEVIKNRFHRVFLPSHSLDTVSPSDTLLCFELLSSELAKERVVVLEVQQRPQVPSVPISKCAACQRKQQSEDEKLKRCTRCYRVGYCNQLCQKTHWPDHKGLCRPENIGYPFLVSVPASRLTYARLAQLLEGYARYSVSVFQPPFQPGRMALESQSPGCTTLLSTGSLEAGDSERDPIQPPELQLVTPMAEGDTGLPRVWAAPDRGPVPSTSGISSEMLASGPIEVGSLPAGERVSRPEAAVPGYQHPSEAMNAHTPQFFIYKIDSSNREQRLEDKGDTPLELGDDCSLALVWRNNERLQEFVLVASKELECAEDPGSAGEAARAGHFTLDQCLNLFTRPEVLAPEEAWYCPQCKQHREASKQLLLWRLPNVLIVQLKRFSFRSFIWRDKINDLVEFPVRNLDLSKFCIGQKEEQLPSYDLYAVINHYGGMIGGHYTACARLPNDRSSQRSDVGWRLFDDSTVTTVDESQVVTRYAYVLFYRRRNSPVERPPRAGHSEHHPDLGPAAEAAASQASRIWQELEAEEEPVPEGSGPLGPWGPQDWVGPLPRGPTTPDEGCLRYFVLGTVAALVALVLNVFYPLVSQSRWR
# Method in brief: as §1
# USP24 = USP24 (UniProt Q9UPU5)
# Chain of USP24 (Q9UPU5 whole entry): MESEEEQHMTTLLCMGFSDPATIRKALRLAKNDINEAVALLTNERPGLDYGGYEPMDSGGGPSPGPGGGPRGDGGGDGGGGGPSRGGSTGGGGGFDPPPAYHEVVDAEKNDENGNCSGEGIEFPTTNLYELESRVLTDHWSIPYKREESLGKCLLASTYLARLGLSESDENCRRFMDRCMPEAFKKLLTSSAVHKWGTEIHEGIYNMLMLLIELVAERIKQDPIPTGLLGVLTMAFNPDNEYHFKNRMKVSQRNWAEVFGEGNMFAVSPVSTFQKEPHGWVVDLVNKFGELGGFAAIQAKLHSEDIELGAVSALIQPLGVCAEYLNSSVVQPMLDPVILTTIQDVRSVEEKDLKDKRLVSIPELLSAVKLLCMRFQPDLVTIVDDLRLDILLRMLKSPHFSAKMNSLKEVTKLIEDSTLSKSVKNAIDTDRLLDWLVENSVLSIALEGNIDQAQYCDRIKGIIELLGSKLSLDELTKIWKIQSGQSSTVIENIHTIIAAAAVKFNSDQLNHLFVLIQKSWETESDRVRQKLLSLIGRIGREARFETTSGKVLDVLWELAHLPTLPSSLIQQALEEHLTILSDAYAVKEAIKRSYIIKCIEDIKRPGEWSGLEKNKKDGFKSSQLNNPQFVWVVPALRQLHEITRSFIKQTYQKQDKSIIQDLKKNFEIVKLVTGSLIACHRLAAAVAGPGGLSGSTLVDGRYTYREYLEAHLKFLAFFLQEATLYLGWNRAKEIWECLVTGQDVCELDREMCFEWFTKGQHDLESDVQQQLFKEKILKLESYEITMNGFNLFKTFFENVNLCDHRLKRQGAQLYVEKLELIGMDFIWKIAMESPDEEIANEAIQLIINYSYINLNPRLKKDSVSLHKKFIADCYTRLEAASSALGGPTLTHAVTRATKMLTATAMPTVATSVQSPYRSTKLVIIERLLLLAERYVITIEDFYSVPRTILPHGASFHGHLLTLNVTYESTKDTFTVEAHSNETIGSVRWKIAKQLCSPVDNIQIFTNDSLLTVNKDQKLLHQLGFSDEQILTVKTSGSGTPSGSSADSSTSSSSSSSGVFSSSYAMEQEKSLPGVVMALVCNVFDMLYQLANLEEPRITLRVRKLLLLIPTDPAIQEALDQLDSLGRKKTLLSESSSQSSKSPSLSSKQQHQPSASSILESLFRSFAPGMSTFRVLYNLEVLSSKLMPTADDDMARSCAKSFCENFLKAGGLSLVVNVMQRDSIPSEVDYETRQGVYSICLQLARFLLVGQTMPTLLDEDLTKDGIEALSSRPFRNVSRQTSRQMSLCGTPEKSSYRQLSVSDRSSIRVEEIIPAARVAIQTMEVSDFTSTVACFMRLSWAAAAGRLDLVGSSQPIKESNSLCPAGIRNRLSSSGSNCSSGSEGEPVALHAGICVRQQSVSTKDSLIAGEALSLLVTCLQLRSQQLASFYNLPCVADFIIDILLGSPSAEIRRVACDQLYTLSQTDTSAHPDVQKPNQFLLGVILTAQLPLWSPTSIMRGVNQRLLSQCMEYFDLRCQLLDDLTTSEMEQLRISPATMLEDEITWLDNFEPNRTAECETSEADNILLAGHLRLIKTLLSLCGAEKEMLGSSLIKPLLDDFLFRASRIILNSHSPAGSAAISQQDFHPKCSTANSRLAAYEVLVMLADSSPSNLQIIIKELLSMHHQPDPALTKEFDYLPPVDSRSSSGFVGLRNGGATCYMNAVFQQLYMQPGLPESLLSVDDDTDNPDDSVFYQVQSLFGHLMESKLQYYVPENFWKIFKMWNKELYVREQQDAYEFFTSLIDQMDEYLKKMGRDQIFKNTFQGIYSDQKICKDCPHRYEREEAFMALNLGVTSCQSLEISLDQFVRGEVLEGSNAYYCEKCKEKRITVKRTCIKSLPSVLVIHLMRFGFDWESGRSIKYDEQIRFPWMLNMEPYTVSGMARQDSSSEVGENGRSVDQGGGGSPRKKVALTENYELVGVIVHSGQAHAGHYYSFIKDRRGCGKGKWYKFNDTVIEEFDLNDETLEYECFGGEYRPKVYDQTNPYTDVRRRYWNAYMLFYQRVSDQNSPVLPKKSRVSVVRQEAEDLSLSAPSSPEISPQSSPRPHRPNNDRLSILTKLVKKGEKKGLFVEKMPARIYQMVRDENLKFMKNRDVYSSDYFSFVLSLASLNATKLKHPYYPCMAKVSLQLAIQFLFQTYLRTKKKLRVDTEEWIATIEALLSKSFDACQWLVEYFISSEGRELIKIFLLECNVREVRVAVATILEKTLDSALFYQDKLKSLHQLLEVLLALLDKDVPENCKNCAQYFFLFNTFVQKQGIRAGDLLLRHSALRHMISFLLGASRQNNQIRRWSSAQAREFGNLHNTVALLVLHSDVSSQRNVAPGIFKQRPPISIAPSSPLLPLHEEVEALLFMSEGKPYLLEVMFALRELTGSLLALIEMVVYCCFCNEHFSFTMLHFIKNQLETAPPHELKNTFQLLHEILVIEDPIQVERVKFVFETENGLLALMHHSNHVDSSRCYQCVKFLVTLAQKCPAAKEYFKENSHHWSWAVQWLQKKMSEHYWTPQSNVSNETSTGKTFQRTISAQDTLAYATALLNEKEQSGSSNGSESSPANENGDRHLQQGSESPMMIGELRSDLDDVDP
# Method in brief: as §1
# USP25 = biological target: T2, USP25 (UniProt Q9UHP3)
# T2 sequence (whole entry): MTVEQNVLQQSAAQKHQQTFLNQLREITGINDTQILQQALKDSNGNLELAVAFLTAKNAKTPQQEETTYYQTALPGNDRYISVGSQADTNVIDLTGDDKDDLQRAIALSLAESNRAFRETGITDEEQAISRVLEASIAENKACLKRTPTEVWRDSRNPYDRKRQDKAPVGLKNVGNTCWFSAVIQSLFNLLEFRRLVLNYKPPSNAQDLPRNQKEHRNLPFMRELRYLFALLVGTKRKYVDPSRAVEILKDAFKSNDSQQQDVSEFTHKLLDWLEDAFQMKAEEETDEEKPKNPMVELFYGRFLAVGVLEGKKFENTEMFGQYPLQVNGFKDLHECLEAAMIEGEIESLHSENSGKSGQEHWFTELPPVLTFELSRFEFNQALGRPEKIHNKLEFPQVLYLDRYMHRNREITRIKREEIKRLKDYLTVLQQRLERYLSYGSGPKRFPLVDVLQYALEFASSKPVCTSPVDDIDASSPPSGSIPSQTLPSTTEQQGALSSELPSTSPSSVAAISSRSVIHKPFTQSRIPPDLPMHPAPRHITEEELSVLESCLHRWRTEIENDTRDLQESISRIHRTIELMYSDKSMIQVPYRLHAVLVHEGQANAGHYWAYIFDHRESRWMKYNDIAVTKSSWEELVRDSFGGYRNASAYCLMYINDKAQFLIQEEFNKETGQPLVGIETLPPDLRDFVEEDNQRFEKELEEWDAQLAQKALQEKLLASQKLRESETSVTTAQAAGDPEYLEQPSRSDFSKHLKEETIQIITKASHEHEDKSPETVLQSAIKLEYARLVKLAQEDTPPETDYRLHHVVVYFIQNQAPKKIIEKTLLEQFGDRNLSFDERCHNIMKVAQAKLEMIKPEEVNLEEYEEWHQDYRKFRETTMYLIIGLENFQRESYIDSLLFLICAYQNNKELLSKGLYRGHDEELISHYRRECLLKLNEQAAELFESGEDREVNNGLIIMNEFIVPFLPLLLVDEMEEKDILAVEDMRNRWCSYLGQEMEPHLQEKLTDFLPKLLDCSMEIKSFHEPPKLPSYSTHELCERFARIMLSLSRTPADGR
# Method in brief: as §1
# USP28 = biological target: T3, USP28 (UniProt Q96RU2)
# T3 sequence (whole entry): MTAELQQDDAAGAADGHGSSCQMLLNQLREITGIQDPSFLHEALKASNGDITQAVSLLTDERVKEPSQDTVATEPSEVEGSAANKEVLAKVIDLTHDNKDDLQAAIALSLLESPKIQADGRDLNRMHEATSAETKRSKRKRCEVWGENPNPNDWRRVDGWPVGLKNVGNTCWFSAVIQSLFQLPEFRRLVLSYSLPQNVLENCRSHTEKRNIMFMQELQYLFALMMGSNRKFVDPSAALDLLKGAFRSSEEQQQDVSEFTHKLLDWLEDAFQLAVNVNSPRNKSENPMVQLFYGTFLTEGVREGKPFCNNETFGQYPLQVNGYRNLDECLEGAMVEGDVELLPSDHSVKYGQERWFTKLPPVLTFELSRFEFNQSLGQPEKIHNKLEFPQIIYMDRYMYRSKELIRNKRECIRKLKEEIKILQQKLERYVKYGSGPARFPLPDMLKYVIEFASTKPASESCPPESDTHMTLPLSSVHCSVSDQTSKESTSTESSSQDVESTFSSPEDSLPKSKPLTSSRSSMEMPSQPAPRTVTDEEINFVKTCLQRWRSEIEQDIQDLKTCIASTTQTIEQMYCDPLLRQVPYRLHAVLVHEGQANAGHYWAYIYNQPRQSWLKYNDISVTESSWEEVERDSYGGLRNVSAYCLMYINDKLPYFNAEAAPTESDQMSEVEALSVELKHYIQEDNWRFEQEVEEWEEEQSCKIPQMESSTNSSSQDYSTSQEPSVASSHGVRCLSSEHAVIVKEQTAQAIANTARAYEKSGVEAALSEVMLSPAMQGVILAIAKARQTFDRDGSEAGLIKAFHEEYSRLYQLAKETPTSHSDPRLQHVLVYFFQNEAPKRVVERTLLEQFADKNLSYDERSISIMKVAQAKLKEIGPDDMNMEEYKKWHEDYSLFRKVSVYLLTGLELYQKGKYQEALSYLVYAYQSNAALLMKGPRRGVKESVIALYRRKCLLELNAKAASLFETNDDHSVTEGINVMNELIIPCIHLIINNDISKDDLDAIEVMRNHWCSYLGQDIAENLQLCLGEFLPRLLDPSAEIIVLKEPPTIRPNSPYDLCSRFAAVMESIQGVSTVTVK
# Method in brief: as §1
# Chain of USP16 (Q9Y5T5 whole entry, looked up, the tested form may be a part): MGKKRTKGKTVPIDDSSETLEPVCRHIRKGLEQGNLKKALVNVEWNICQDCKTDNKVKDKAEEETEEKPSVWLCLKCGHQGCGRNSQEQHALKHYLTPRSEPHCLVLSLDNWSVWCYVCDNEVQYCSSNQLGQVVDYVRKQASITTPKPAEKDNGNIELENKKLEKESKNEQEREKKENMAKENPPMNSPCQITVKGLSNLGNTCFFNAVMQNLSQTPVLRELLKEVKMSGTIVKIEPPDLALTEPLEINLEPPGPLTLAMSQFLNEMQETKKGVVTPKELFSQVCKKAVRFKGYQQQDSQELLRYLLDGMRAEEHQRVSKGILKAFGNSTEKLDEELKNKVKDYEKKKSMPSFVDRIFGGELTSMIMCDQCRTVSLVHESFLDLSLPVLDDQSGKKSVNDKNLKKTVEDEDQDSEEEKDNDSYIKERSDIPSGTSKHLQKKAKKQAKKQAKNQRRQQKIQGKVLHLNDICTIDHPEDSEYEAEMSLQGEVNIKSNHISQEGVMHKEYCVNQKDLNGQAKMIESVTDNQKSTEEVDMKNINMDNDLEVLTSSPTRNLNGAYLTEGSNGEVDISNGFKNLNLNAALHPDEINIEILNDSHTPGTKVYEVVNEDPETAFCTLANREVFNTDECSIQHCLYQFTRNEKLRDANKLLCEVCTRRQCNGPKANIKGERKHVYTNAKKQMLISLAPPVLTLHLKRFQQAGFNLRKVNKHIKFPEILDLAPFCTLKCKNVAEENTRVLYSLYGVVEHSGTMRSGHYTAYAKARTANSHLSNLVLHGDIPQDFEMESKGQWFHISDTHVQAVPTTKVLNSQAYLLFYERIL
smiles,measurement,setting,value
Cc1cccc(NC(=O)CCl)c1C,log2 ratio of Biotin-Ahx-Ub-VS probe labelling,USP16,-0.691
same,log2 ratio of Biotin-Ahx-Ub-VS probe labelling,USP19,-0.393
same,log2 ratio of Biotin-Ahx-Ub-VS probe labelling,USP24,-0.573
same,log2 ratio of Biotin-Ahx-Ub-VS probe labelling,USP25,-1.06 (active)
same,log2 ratio of Biotin-Ahx-Ub-VS probe labelling,USP28,-1.32 (active)
